The campaign covered roughly 65,000 compounds. About 2,100 (3.2%) showed an effect of 50% or more. The median lay at about -52%. The full list was thinned out, with strong results kept by preference.

This test deals with Plasmodium falciparum. The test is described as follows: Screen against P. falciparum Asexual Blood Stage (ABS), at 5uM. The conditions noted are these: tested at 5 uM. It counts as functional, Dd2.
For the compound `O=C(Cc1cccnc1)N1CCC2(CC1)CCN(C1CCOC1)C2` (stereo not given), the INHIBITION is -58.9%. The result for `O=C(Nc1nccs1)C1CCCN1Cc1ccccn1` (stereo not given) reads 93.7%; that for `O=C1O[C@@H]2CN(Cc3ccsc3)C[C@@H]2N1Cc1ccccn1`, -67.9%; that for `COc1cc(C2SCC(=O)Nc3[nH]ncc32)c(OC)c2c1OCO2` (stereo not given), -118%. With `Cc1nn(-c2ncccn2)c2c1C(c1cnn(C)c1C)SCC(=O)N2` (stereo not given) the figure was -1.18%. Take `CCCc1nc(CNC(C)Cn2cccn2)cs1` (stereo not given): the INHIBITION is given as -91.5%. The result for `O=C(N[C@@H]1CN[C@H]2CCCO[C@H]21)c1cnccn1` reads -120%; that for `Cc1ccc2c(c1)C1(CCNCC1)CC2NC(C)C` (stereo not given), -31.2%; that for `NC(=O)CC1CC2(CCNCC2)c2cc(F)ccc21` (stereo not given), -82.7%. With `CC(C)C(=O)N1CCCC2(CCCN2Cc2cccnc2)C1` (stereo not given) the figure was -13.9%; with `Cc1cnn(CCNCC(O)c2ccc(C(F)(F)F)cc2)c1` (stereo not given), 72.6%; with `CNc1ncc(CN(C)c2ncnc3onc(C)c23)cn1`, -3.41%. With `Cc1noc(C)c1CN1CC[C@H]2OCC[C@@]2(C(=O)N2CCCC2)C1`, the INHIBITION was -28.8%. With `O=C(N1CCCC1)N1C[C@@H]2CC[C@H]1CN(Cc1ccncc1)C2` the figure was -121%; with `CC(=O)N1C[C@H]2CNC[C@@]2(C(=O)NCCCOc2cccnc2)C1`, -133%.

As to `CC(=O)N1CCCC2(CN(Cc3ccncc3)CCO2)C1` (stereo not given), the INHIBITION came out at -47.6%.

`Cc1cc(CN(C)C(=O)CN2CCCC2=O)no1`: the INHIBITION is reported as -32.3%. The result for `CCS(=O)(=O)N1CC[C@H](OC)[C@H]2CN(Cc3ccncc3)C[C@H]21` reads -64.4%; that for `Cc1c(C(C)N)cnn1-c1cccc2ccccc12` (stereo not given), 74.5%; that for `Cc1c(Cl)c(C(=O)N2CC(c3cccnc3)C2)nn1C`, -53.6%. With `CN1CCc2c(CNC(=O)c3nccn3C)cncc2C1`, the INHIBITION is recorded as -77.8%. Consider `Cc1ccc2[nH]c(CN(C)Cc3n[nH]c4c3CCC4)nc2c1`, for which the INHIBITION is recorded as 82.3%.

In the case of `Cc1noc(C)c1CN1CC[C@@H]2O[C@@H](COCC3CC3)CC[C@@H]21`, the INHIBITION was 0.666%.

With `c1cnc(N2CCO[C@H]3CN(Cc4ccsc4)C[C@H]32)nc1`, the INHIBITION was found to be 35.9%. With `CN(C)CCCN(C)C1CCN(c2cccc(-c3cscn3)c2)CC1` the figure was 81.2%; with `CN(C)c1ncc2c(n1)C1(CCN(CC3CC3)C1)COC2` (stereo not given), -2.79%.

As to `CC(C)(C)CC(=O)N1C[C@@H]2C[C@@H]1CN2`, the INHIBITION is 30%. `COCC(=O)NC(C)Cc1cccc(Cl)c1` (stereo not given): the INHIBITION came to -14.8%. In the case of `O=S1(=O)NCC2(CCNCC2)COc2ccccc21`, the INHIBITION is -55.2%. With `CCn1nc(C)c(CN2CCNCC2)c1C` the figure was -86.35%; with `CC(NCCc1nccn1Cc1ccccc1)c1ccsc1` (stereo not given), 83.5%; with `Cc1csc(CN2CC[C@H]3C[C@H](c4ccncn4)O[C@@H]3C2)n1`, -50.8%. The result for `CO[C@H]1CCN(Cc2ccccn2)[C@@H]2CN(Cc3ccco3)C[C@H]12` reads 67.7%; that for `CCN1CCN(C(=O)Cc2ccc(S(=O)(=O)C(F)F)cc2)CC1`, -124%; that for `Cn1cc(CN2CCC3(CCCN3Cc3cccnc3)CC2)cn1`, -18.8%. Regarding `NC(=O)C1CN(C(=O)Nc2cc(Cl)cc(Cl)c2)CCO1` (stereo not given), the INHIBITION worked out at 84.9%. The result for `O[C@@]1(CNCCCNc2cccnc2)CCCN2CCCC[C@@H]21` reads -52.8%.

In the case of `CS(=O)(=O)c1ccc(-c2cc(O)cc(CCC3CCCCN3)c2)cc1` (stereo not given), the INHIBITION was 70.3%. In the case of `Cc1cnn(CC(C)NCc2cccc(C#N)c2)c1` (stereo not given), the INHIBITION is on record as -41.8%. The result for `CC(=O)N1CCC2(CC1)c1ncc(-c3cccnc3)n1CCN2C` reads -45.5%. Take `O=C1CSC(c2ccc(Cl)cc2Cl)c2c(n(C3CCOCC3)[nH]c2=O)N1` (stereo not given): the INHIBITION was found to be -37.1%. With `COC[C@@H]1CCC[C@]12CN(Cc1cccc(C)n1)CCO2` the figure was -26.8%.

For `Cc1cccc(CN2C[C@@H]3COC[C@H](NS(C)(=O)=O)[C@@H]3C2)n1`, the INHIBITION was -96.6%. With `CC(C)N1CCc2c(CN(C)Cc3ccco3)cncc2C1` the figure was -16.1%; with `Cc1cnn(CC(C)NCCc2cccs2)c1` (stereo not given), -30.1%. The result for `COc1ccc2c(c1)c(C(=O)Nc1cc(C)n(C)n1)cn2C(C)C` reads 9.46%. Regarding `Fc1cccc(CN2CCC3(CCN3c3ncccn3)C2)c1` (stereo not given), the INHIBITION is given as 27.1%.

For `CCO[C@@H]1CC[C@H]2[C@H]1OCCN2CC1CCC1`, the INHIBITION was determined as -47.6%. The result for `Cc1ccc(C(=O)N2C[C@@H]3OCCN(CC4CCCC4)[C@@H]3C2)cn1` reads -30%. With `CCN1CCN(Cc2nc(C)no2)CC1` the figure was -11.7%.

These data come from ChEMBL document CHEMBL4513216, “Probing the Open Global Health Chemical Diversity Library for Multistage-Active Starting Points for Next-Generation Antimalarials” (ACS Infect Dis, 2020).
